Assay results: PubChem BioAssay (NCI)
About 83,000 compounds went through this panel and 20% of them were active in at least one assay; those are over-represented in the sample as a whole.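 48-hour exposure, single concentration, 96-well plates; percent growth endpoint where 0 means no net growth. Active: below 10.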 Activity calls are given as the source filed them.

Test system: HCT-15 colon
Assay: NCI-60 one-dose screen, 48 h (100 = growth as untreated, 0 = no growth, -100 = all killed)
Details: 10 µM unless noted

| Compound | growth |
| --- | --- |
| O=C1Nc2ccccc2/C1=C/c1cccn1CCCCn1c2ccccc2c(=O)c2ccccc21 | 31.7% (inactive) |
| O=C1/C(=C/c2ccccc2Br)COc2ccc(O)cc21 | 40.7% (inactive) |
| O=S(=O)(Nc1ccc(Cl)c(C(F)(F)F)c1)c1ccc(-c2cnc(C3CC3)o2)cc1 | 22.5% (inactive) |
| Cc1cc(=O)oc2cc(OCc3nn4c(Nc5nc6ccccc6s5)c(-c5ccccc5)nc4s3)ccc12 | 91.3% (inactive) |
| COC(=O)c1c(C)c2n(c1C)C(=O)C(c1ccccc1)=C2 | 80.4% (inactive) |
| C#CCOC(=O)/C=C/c1cn(-c2ccccc2)nc1-c1ccc(OC)cc1 | 94.1% (inactive) |
| Cc1c2cnccc2c(C)c2c1c1cc(C#N)ccc1n2C | -20.6% (active) |
| COC(=O)c1cc(N=C2NC(=O)/C(=C/C=C/c3ccccc3)S2)ccc1O | 25.8% (inactive) |
| Cc1ccc2c(Cn3cc(CSc4nc5ccccc5o4)nn3)cc(=O)oc2c1 | 107% (inactive) |
| O=C(CSc1nnc(-c2cnccn2)n1-c1ccccc1)c1ccc(Cl)cc1 | 97.5% (inactive) |
| NS(=O)(=O)c1ccccc1NC(=O)Nc1nc2ccccc2s1 | 100% (inactive) |
| CCOC(=O)C1=C(N)Oc2c(sc3c(F)cccc23)C1c1ccc(O)cc1 (configuration not stated) | 24.2% (inactive) |
| COc1ccc(/C=C/C(=O)c2ccc(Nc3ccnc4cc(Cl)ccc34)cc2)cc1 | 77.7% (inactive) |
| Cc1cc(S(=O)(=O)/N=C(\N)n2nc(C)c(C)c2C)c(SCc2ccccc2)cc1Cl | 56.6% (inactive) |
| COc1ccc(/C=C(\C#N)n2nnc3cc(Cl)ccc32)cc1 | 0.0447% (active) |
| CSc1nnc(-c2cc3c([nH]c4ccccc43)c(-c3cccc(O)c3)n2)n1-c1ccccc1 | 26.7% (inactive) |
| O=C(O)c1ccc(-n2cc(/C=N/Nc3ccccc3)c(-c3ccc(F)cc3F)n2)cc1 | 51.4% (inactive) |
| O=C(/C=C/c1cccc(Cl)c1)c1ccc(Nc2nc(Nc3ccc(F)cc3)nc(Nc3ccc(Cl)cc3)n2)cc1 | 101% (inactive) |
| NC(=O)c1cccc(-n2ccc3cc(NC(=O)c4ccc(N5CCOCC5)c(C(F)(F)F)c4)ccc32)n1 | 33.8% (inactive) |

| Compound | growth |
| --- | --- |
| CCn1cc(C(=O)NNC(=S)Nc2ccc(C)cc2)c(=O)c2ccc(C)nc21 | 103% (inactive) |
| CC(C)(Sc1cc(C(C)(C)C)c(OC(=O)CCCC(=O)O)c(C(C)(C)C)c1)Sc1cc(C(C)(C)C)c(OC(=O)CCCC(=O)O)c(C(C)(C)C)c1 | 7.28% (active) |
| O=C(O)c1cn(C2CC2)c2cc(N3CCN(C(=O)N(c4ccccc4)c4nc(-c5ccccc5)cs4)CC3)c(F)cc2c1=O | 6.28% (active) |
| Cc1cccc(/C=C/c2c(C(=O)/C=C/c3ccccc3)c(C)nc3ccccc23)c1 | -58.8% (active) |
| O=C(CSc1oc(-c2ccccc2)nc1S(=O)(=O)c1ccccc1)Nc1ccc(F)cc1 | 73.7% (inactive) |
| O=C(/C=C/c1ccccc1)Nc1ncc(Cc2ccccc2Cl)s1 | 16% (inactive) |
| O=C(Nc1cccc(Cl)c1)Nc1cccc(Cn2c(=O)[nH]c3ccc(Oc4ncccn4)cc3c2=O)c1 | 80.6% (inactive) |
| Cc1ccc2c(c1)=C/C(=C\c1cc(-c3ccccc3)oc1O)C(=O)N=2 | 97.6% (inactive) |
| c1ccc(Cn2cc3c(c2)-c2oncc2CC3)cc1 | 26.2% (inactive) |
| CCN(CC)c1ccc(\C=N/N=C(N)/C(N)=N\N=C/c2ccc(N(CC)CC)cc2)cc1 | 92.4% (inactive) |
| Nc1ncc(-c2ccc3ncnc(Nc4cccc(Cl)c4)c3c2)cn1 | 38.8% (inactive) |
| c1ccc([P+](c2ccccc2)(c2ccccc2)c2ccc3c4ccc([P+](c5ccccc5)(c5ccccc5)c5ccccc5)c5cccc(c6cccc2c63)c54)cc1 | 66.2% (inactive) |
| Cc1ccc(NC(=O)Cn2cc(CN3CCN(c4ccnc5cc(Cl)ccc45)CC3)nn2)cc1 | 84.7% (inactive) |
| O=C(Nc1nc(-c2ccc(Cl)cc2)nc2c1sc(=S)n2-c1ccccc1)C(F)(F)F | 54.9% (inactive) |
| COCCn1cc(-c2csc(-c3cn(C)c4ccc(Br)cc34)n2)c2cccnc21 | 12.1% (inactive) |
| C#CCOc1ccc2ncnc(Nc3ccc(NC(=O)C=C)cc3)c2c1 | -14.8% (active) |
| Cn1cc(-c2csc(-c3c[nH]c4ccc(Br)cc34)n2)c2ccnc(Cl)c21 | -0.791% (active) |
| Nc1ncnc2c1c(-c1cccc(Cl)c1)nn2CC(=O)N1CCOCC1 | 101% (inactive) |
